According to PubChem BioAssay (NCATS):
Results filed as inconclusive are left out. Activity calls are given as the source filed them. The call rests on the fitted dose curve; in most records, active means well fitted curve in the direction sought with a large enough effect; inconclusive means small, poorly fitted or top-dose-only effect, or another doubt; inactive means no such curve, though single readings can be large or run the other way.

experiment: qHTS Assay for Identifying Gametocytocidal Compounds (AID 743244);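 further: actives lower the fluorescent signal which means gametocytes are killed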; conditions: P. falciparum 3D7 stage III-V gametocytes, alamarBlue, 72 h; max response: stronger effect = lower value
In short: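 Stage III-V P. falciparum 3D7 gametocytes, 20,000 per well, were exposed to compounds for 72 h at 37C, 5% CO2. AlamarBlue was then added for 24 h and viability was read as fluorescence at Ex 525/Em 598 nm.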
On the % scale 0 is the no-effect control and ±100 the full control effect.

| SMILES | max response |
| --- | --- |
| OC[C@H]1O[C@@H](Oc2ccc(O)cc2)[C@H](O)[C@@H](O)[C@@H]1O | 0.374% (inactive) |
| CC[N+](C)(CC)CCOC(=O)C(O)(c1ccccc1)C1CCCCC1 (stereo unspecified) | -1.51% (inactive) |
| O=S(=O)(O)c1ccc(O)cc1 | 19.1% (inactive) |
| C#C[C@]1(O)CC[C@H]2[C@@H]3CCc4cc(OC)ccc4[C@H]3CC[C@@]21C | -2.6% (inactive) |
| CC(C)Nc1cccnc1N1CCN(C(=O)c2cc3cc(NS(C)(=O)=O)ccc3[nH]2)CC1 | -8.7% (inactive) |
| CC(C)Cc1ccc(CC(=O)O)cc1 | 6.47% (inactive) |
| O=C1c2cccc3c2[C@H](CCC3)CN1[C@@H]1CN2CCC1CC2 | -7.45% (inactive) |
| CC(=O)O[C@H]1C[C@@H]2CC[C@@H]3[C@H](CC[C@@]4(C)[C@H]3C[C@H]([N+]3(C)CCCCC3)[C@@H]4OC(C)=O)[C@@]2(C)C[C@@H]1N1CCCCC1 | -2.39% (inactive) |
| CC(=O)OCC1=C(C(=O)O)N2C(=O)[C@@H](NC(=O)CSc3ccncc3)[C@H]2SC1 | -9.74% (inactive) |
| COc1cc(N)c(Cl)cc1C(=O)NC1CCN(Cc2ccccc2)CC1 | -0.971% (inactive) |
| O=C(NCCc1c[nH]c2ccccc12)c1cccnc1 | -3.02% (inactive) |
| O=C1C(O)=C(O)C(=O)C(O)=C1O | -3.08% (inactive) |
| CCC1Nc2cc(Cl)c(S(N)(=O)=O)cc2S(=O)(=O)N1 (stereo unspecified) | 7.47% (inactive) |
| CC(=O)NO | 6.13% (inactive) |
| CC(CNC1CCCCC1)OC(=O)c1ccccc1 (stereo unspecified) | 10.4% (inactive) |
| NC(=O)C1(N2CCCCC2)CCN(CCCC(=O)c2ccc(F)cc2)CC1 | 6.95% (inactive) |
